Data from PubChem BioAssay.

Assays:
[1] = test system: Human papillomavirus type 1a protein E7 (residues 44-93); experiment: small molecules binding HPV E7 44-93 – biochemical, small-molecule microarray, residues 44-93, 635 nm fluorescence, primary screen (AID 1108); details: fluorescence 635 nm, higher = more signal;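 also: E7 fragment applied at 1 µg/mL in TBST for 1 h at 4 C; score combines spot fluorescence with its signal to noise ratio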
[2] = hepatitis C replication reporter changes, two-sided – Huh7 cells, luciferase reporter, HCV replication inhibitor project, primary screen (AID 1109); details: Huh7 HCV replicon luciferase reporter, 48 h; higher = more signal;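 also: huh7 hepatoma cells harbouring a luciferase neomycin HCV replicon reporter; luciferase luminescence as measure of HCV replicon replication; test concentration not given here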
[3] = target: Left-right determination factor 2 (Homo sapiens) (UniProt O00292); experiment: small molecules binding LEFTY2 protein – biochemical, small-molecule microarray, 635 nm fluorescence scan, primary screen (AID 1110); details: higher = more signal
Chain of Left-right determination factor 2 (Homo sapiens) (O00292 whole entry, looked up): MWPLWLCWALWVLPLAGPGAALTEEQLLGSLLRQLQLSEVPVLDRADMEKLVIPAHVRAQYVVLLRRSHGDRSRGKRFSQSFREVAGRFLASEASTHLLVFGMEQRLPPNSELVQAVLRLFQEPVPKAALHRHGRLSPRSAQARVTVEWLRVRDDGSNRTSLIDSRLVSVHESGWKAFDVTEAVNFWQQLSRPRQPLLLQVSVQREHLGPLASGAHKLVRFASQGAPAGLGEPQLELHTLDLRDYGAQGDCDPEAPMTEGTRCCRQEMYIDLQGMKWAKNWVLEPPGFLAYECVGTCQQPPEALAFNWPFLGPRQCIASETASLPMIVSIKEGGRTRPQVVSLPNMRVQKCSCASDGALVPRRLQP

[4] = target: Calmodulin-1 (Homo sapiens) (UniProt P0DP23); experiment: small molecules binding calmodulin-1 with EGTA – biochemical, small-molecule microarray, Cy5-labelled CALM1, profiling panel (AID 1111); details: Cy5-CALM1 binding fluorescence, higher = more signal;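 also: labelled calmodulin applied in Tris saline Tween buffer holding calcium plus EGTA and DTT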
[5] = target: Calmodulin-1 (Homo sapiens) (UniProt P0DP23); experiment: small molecules binding Ca-loaded calmodulin-1 – biochemical, small-molecule microarray, Cy5-labelled CALM1, plus calcium, artefact control for SMM control-protein annotation, profiling panel (AID 1112); details: Cy5-CALM1 binding fluorescence, higher = more signal;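 also: score merges spot fluorescence with signal to noise from triplicate slides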
[6] = probe aWnt5a binding to arrayed compounds – biochemical, biotinylated probe, 635/667 nm fluorescence, primary screen (AID 1113); details: small-molecule microarray, higher = more signal;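 also: score merges 667 nm fluorescence intensity with signal-to-noise per printed feature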
[7] = probe aShh binding to arrayed compounds – biochemical, biotinylated probe, 635/667 nm fluorescence, primary screen (AID 1114); details: small-molecule microarray, higher = more signal;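 also: probe is biotin-labelled aShh protein from a stem cell growth factor screen; measures binding of labelled protein to compounds printed on the slide; score merges feature fluorescence at 667 nm with signal-to-noise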
[8] = probe aNog binding to arrayed compounds – biochemical, biotinylated probe, 635/667 nm fluorescence, primary screen (AID 1115); details: small-molecule microarray, higher = more signal;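 also: probe is biotinylated aNog protein used at 0.15 µg/mL for 1 h at 4 C; z-score combines 667 nm fluorescence of each spot with its signal to noise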
[9] = target: Torsin-1A-interacting protein 1 (Homo sapiens) (UniProt Q5JTV8); experiment: compound microarray binding of lysate hLAP1 – cell lysate, small-molecule microarray, COS7 lysate, 635/667 nm fluorescence, primary screen (AID 1116); details: 635 nm fluorescence, higher = more signal
Chain of Torsin-1A-interacting protein 1 (Homo sapiens) (Q5JTV8 whole entry, looked up): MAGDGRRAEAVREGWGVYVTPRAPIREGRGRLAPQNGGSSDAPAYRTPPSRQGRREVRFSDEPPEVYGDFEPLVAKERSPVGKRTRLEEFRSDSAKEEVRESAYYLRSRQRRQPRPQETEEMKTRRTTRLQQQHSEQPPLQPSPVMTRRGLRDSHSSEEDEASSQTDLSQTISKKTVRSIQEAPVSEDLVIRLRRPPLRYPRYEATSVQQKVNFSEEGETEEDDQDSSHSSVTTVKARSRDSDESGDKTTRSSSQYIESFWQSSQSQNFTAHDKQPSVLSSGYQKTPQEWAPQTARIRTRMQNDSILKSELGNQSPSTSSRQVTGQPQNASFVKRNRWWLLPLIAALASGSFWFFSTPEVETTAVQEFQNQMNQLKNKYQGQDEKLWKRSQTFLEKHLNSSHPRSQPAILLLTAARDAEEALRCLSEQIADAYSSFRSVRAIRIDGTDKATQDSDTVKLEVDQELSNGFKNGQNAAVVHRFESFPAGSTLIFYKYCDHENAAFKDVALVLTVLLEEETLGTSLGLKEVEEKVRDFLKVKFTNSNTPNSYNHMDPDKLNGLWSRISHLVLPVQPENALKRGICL

[10] = target: Alpha-bungarotoxin (Bungarus multicinctus) (UniProt P60615); experiment: compounds binding labelled alpha-BTX control protein – biochemical, small-molecule microarray, Alexa647 label, 635/667 nm fluorescence, artefact control for SMM control protein annotation, profiling panel (AID 1117); details: alpha-BTX-A647 binding fluorescence, higher = more signal
Chain of Alpha-bungarotoxin (Bungarus multicinctus) (P60615 whole entry, looked up): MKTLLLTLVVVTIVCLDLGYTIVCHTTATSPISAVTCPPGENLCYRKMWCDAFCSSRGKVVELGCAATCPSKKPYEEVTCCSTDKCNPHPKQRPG

SMILES | composite z-score [1] | z-score [2] | composite z-score [3] | composite z-score [4] | composite z-score [5] | composite z-score [6] | composite z-score [7] | composite z-score [8] | composite z-score [9] | composite z-score [10]
C=CCN1C(=O)[C@@]2(O[C@@H](CCO)[C@H]([Si](C)(C)c3ccc(OC)cc3)[C@H]2C)c2cc(NC(=O)c3ccc(OC)cc3)ccc21 | -0.747 | -4.9 | 0.629 | -0.178 | 0.678 | -0.199 | 0.0062 | 0.141 | -0.419 | 0.565
C=CCOC(=O)[C@H]1[C@@H]2C(=O)O[C@@H](c3ccccc3)[C@@H](c3ccccc3)N2[C@@H](c2ccc(OCCOC(=O)[C@H]3C[C@H]4C(=O)N[C@@H](CC(C)C)C(=O)N4[C@H]3c3ccc(O)cc3)cc2)[C@]12C(=O)Nc1ccc(I)cc12 | 1.41 | -0.86 | 0.644 | 0.321 | -0.388 | 0.0597 | 0.0469 | 0.13 | 1.78 | 1.82
COC(=O)[C@@]1(Cc2ccc(F)cc2)[C@@H]2[C@@H](CC(=O)[C@H]2CC(=O)C(=O)N(C)C)CN1C(=O)c1ccccc1 | 1.44 | -2.53 | -0.211 | 1.29 | 0.352 | 0.24 | 0.522 | 1.41 | 1.08 | 1.15
O=C(c1ccccc1)N1Cc2ccccc2[C@@H]2OC(c3ccc(OCCCO)cc3)=N[C@]2(Cc2ccccc2)C1=O | 1.29 | -1.58 | 0.243 | 0.978 | -0.0808 | 0.0825 | -0.305 | -0.364 | 0.215 | 1.19
COC(=O)c1c(CC[C@@H](CO)NC(=O)N2CCC[C@H]2Cn2cc(-c3ccccn3)nn2)oc(C(C)=O)c1C(=O)OC | 0.0413 | -1.03 | -0.219 | -0.209 | -0.747 | -0.152 | -0.0474 | -0.0418 | -0.219 | -0.0614
C=CC[C@]1(C(=O)NCCCOC)N=C(c2ccc(OCCCO)cc2)O[C@H]1c1ccccc1N=[N+]=[N-] | 1.05 | -0.682 | -0.338 | 2.08 | 0.312 | 0.191 | 0.535 | 1.8 | 1.47 | 0.928
O=C1[C@H]2C=C(Br)[C@H](C[C@@H]2OCCCCO)[C@@]12CO2 | -0.875 | -1.98 | 0.307 | -0.442 | -1.04 | -0.0944 | 0.149 | 0.101 | -0.272 | -0.032
C=CCNC(=O)[C@@H]1[C@H]2C(=O)O[C@H](c3ccccc3)[C@H](c3ccccc3)N2[C@H](c2ccc(OCCO)cc2)[C@@]12C(=O)Nc1ccc(C#Cc3ccc(OC)cc3)cc12 | 0.14 | -1.87 | 0.849 | 1.63 | 0.0791 | 0.0597 | 0.366 | 0.201 | 0.781 | 2.88
COC(=O)c1c(CC[C@@H](CO)NC(=O)N[C@H](Cn2cc(Cc3ccccc3)nn2)C(C)C)oc(C(C)=O)c1C(=O)OC | 0.712 | -0.0084 | 0.637 | -0.279 | -0.573 | -0.18 | 0.288 | -0.143 | 0.223 | 0.882
COC(=O)[C@@]1(Cc2ccc(F)cc2)[C@H]2c3cc(C(=O)N(C)C)n(CC4CC4)c3C[C@H]2CN1C(=O)c1ccccc1 | 1.45 | -1.14 | 0.0265 | 2.21 | 1.39 | 1.05 | 1.38 | 0.816 | 0.156 | 1.69
C#CCN(Cc1ccccc1Br)C(/C=C/c1ccccc1)CO (stereo not given) | -0.413 | -3.49 | -0.362 | -0.669 | -0.423 | -0.16 | 0.0494 | -0.443 | 0.104 | 0.0125
CC(=O)NCCCC[C@@H]1NC(=O)[C@@H]2C[C@H](C(=O)NCCCCCCNC(=O)CS)[C@H](c3cccc(OCCO)c3)N2C1=O | 0.517 | -0.938 | 0.221 | 0.572 | 0.361 | 0.0004 | -0.142 | -0.196 | 0.16 | 0.505
C=CC[C@@]1(C(=O)N(C)C)N=C(c2ccc(OCCCO)cc2)O[C@@H]1c1ccccc1N=[N+]=[N-] | 0.608 | -1.08 | 0.232 | 2.66 | 1.03 | 0.0597 | 0.613 | 2.21 | 2.7 | 2.95
COCCOC(=O)N1C(=O)[C@@]2(c3cc(C#CCCO)ccc31)[C@H](c1ccc(OCCO)cc1)N1[C@H](c3ccccc3)[C@H](c3ccccc3)OC(=O)[C@H]1[C@@H]2C(=O)N1CCN(c2ncccn2)CC1 | 1.37 | -1.46 | 0.781 | 1.33 | -0.243 | -0.131 | -0.0035 | -0.483 | 0.398 | 0.582
C#CCN(CC=C(C)C)[C@H](CO)c1ccccc1 | 0.309 | -0.817 | 0.185 | -0.171 | -0.438 | 0.0771 | -0.279 | -0.176 | 0.455 | 0.136
COCCCN1C(=O)[C@@]2(c3ccc([N+](=O)[O-])cc3)CC(=O)N(C3CCCCC3)[C@@H]2c2ccc(CO)cc21 | 0.215 | -1.4 | 0.289 | -0.463 | -1.17 | -0.096 | -0.223 | 0.439 | 0.0951 | 0.467
CC(C)C(CO)N1C(=O)[C@@H]2[C@H]3C(=O)OCC=C[C@H]3OC23C=CCN(C(C)C)C(=O)[C@@H]13 (stereo not given in full) | -0.432 | 1.07 | -0.0108 | -0.531 | -1.11 | -0.2 | -0.223 | -0.0926 | -0.262 | -0.557

SMILES | composite z-score [1] | z-score [2] | composite z-score [3] | composite z-score [4] | composite z-score [5] | composite z-score [6] | composite z-score [7] | composite z-score [8] | composite z-score [9] | composite z-score [10]
C=CCC(OC(C)=O)[C@@H]1[C@@H](N(Cc2ccc(-c3cccc(C(F)(F)F)c3)o2)C(=O)Cc2ccc(F)cc2)c2cc(OCCCO)ccc2N1C(=O)Cc1ccc(OC)cc1 (stereo not given in full) | -2.04 | -1.36 | -0.665 | -0.718 | -0.751 | -0.18 | -0.138 | -0.463 | -0.354 | -0.167
[N-]=[N+]=Nc1ccccc1C[C@@]1(C(=O)NCCN2CCOCC2)N=C(c2ccc(OCCCO)cc2)O[C@@H]1c1ccccc1 | 1.47 | -1.32 | 0.248 | 0.797 | -0.3 | -0.0303 | 0.315 | -0.462 | 0.819 | 0.597
C=CCC(OC(C)=O)[C@@H]1[C@@H](N(Cc2ccc(-c3cccc(C(F)(F)F)c3)o2)C(=O)c2ccc(-c3ccccc3)cc2)c2cc(OCCCO)ccc2N1C(=O)c1ccc(-c2ccccc2)cc1 (stereo not given in full) | -0.165 | -0.614 | -0.15 | -0.104 | 1.35 | 0.0214 | 0.275 | 0.26 | -0.228 | 0.288
COc1ccc(C(O)C2C=CC3C(=O)N(c4ccccc4)C(=O)C3N2Nc2ccc(C(C)C)cc2)cc1OCc1ccccc1 (stereo not given) | 0.473 | -0.264 | 0.346 | 2.13 | 0.682 | 0.145 | -0.0375 | 0.299 | 0.598 | 2.07
[N-]=[N+]=NCc1ccccc1[C@@H]1OC(c2ccc(OCCCO)cc2)=N[C@]1(CCS(=O)(=O)c1ccccc1)C(=O)NCc1ccccc1 | 0.512 | -1.78 | 0.526 | 1.02 | 0.222 | 0.301 | 0.487 | 2.12 | 0.142 | 2.18
O=C1O[C@@H](c2ccccc2)[C@@H](c2ccccc2)N2[C@@H](c3ccccc3OCCO)[C@]3(C(=O)Nc4ccc(C#CC5=CCCCC5)cc43)[C@@H](C(=O)Nc3nc4ccccc4s3)[C@H]12 | 1.4 | -2.52 | 0.501 | 1.32 | 0.337 | -0.0084 | 0.356 | -0.167 | 0.705 | 1.32
O=C1C2C=CC(C(O)c3c(F)cccc3Cl)N(Nc3ccccc3)C2C(=O)N1c1ccccc1 (stereo not given) | 1.46 | -0.927 | 0.407 | 1.46 | 0.546 | 0.0775 | 0.969 | 1.59 | 0.765 | 0.933
COc1ccc(C(O)C2C=CC3C(=O)N(c4ccccc4)C(=O)C3N2Nc2ccccc2F)cc1OCc1ccccc1 (stereo not given) | 1.4 | -0.0689 | -0.477 | 2.15 | 0.983 | 0.108 | 0.232 | -0.115 | 1.2 | 1.55
[N-]=[N+]=NCc1ccccc1[C@H]1OC(c2ccc(OCCCO)cc2)=N[C@@]1(Cc1ccccc1)C(=O)NCc1ccccc1 | 0.296 | -2.19 | 0.0739 | 1.45 | 0.727 | 0.075 | 0.22 | 0.683 | 0.881 | 0.761
COCCCNC(=O)[C@@]1(Cc2ccccc2)N=C(c2ccc(OCCCO)cc2)O[C@H]1c1ccccc1 | 0.53 | -1.39 | -0.582 | 2.34 | 1.05 | -0.174 | -0.36 | -0.442 | 1.96 | 2.34
COc1ccc([Si](C)(C)[C@@H]2[C@@H](CC(=O)N3Cc4ccccc4C[C@H]3CO)O[C@]3(C(=O)N(C)c4c(Br)cc(C)cc43)[C@H]2C)cc1 | 1.37 | -4.43 | 0.637 | 0.0208 | 0.235 | 0.0078 | -0.0793 | -0.454 | 0.418 | 1.01
O=C1OCC=C[C@H]2OC34C=CCN(c5ccc6ccccc6c5)C(=O)[C@H]3N(CCCCCCO)C(=O)[C@@H]4[C@@H]12 (stereo not given in full) | -0.925 | 0.699 | -1.06 | -0.327 | 0.132 | -0.152 | 0.0121 | 0.509 | 1.09 | -1.01
CCCCc1cn(C[C@H](Cc2ccccc2)NC(=O)N[C@H](CO)CCc2oc(C(C)=O)c(C(=O)OC)c2C(=O)OC)nn1 | 1.39 | -0.639 | 1.26 | 0.451 | -0.693 | -0.0045 | 0.184 | -0.0965 | 0.644 | 0.463
C=CCN1C(=O)[C@]2(O[C@H](CCO)[C@@H]([Si](C)(C)c3ccc(OC)cc3)[C@@H]2C)c2cc(N3CCCCC3=O)ccc21 | 1.44 | -4.11 | 0.0651 | 0.856 | 0.352 | -0.0977 | 0.147 | 0.431 | 0.957 | 1.19
CC(=O)n1cc(C(O)C2C=CC3C(=O)N(C)C(=O)C3N2Nc2ccccc2)c2ccccc21 (stereo not given) | 1.35 | -0.581 | 0.532 | 0.202 | -0.53 | 0.105 | 0.494 | 0.578 | 1.36 | 1.18
CC(C)(C)OC(=O)CC[C@@]1(C(N)=O)N=C(c2ccc(OCCCO)cc2)O[C@@H]1c1ccccc1 | 1.38 | 0.14 | -0.289 | 0.31 | -0.216 | -0.0512 | -0.419 | -0.534 | 1.2 | 0.646
CN(C)C(=O)[C@@]1(Cc2ccccc2CN=[N+]=[N-])N=C(c2ccc(OCCCO)cc2)O[C@H]1c1ccccc1 | 0.993 | -2.96 | -0.498 | 0.691 | 0.46 | 0.0077 | -0.0243 | 1.83 | 1.43 | 1.33
